Tests used:
Experiment in all cases: log2 ratio of Biotin-Ahx-Ub-VS probe labelling (fragment/DMSO); higher = less target engagement (more negative = stronger competition), active = hit call of the paper (q ≤ 0.05, log2 ratio ≤ -1)
Conditions in all cases: compound concentration: 200 uM; treatment time: 3 h
USP19 = molecular target: T1, USP19 (UniProt O94966)
T1 sequence (whole entry): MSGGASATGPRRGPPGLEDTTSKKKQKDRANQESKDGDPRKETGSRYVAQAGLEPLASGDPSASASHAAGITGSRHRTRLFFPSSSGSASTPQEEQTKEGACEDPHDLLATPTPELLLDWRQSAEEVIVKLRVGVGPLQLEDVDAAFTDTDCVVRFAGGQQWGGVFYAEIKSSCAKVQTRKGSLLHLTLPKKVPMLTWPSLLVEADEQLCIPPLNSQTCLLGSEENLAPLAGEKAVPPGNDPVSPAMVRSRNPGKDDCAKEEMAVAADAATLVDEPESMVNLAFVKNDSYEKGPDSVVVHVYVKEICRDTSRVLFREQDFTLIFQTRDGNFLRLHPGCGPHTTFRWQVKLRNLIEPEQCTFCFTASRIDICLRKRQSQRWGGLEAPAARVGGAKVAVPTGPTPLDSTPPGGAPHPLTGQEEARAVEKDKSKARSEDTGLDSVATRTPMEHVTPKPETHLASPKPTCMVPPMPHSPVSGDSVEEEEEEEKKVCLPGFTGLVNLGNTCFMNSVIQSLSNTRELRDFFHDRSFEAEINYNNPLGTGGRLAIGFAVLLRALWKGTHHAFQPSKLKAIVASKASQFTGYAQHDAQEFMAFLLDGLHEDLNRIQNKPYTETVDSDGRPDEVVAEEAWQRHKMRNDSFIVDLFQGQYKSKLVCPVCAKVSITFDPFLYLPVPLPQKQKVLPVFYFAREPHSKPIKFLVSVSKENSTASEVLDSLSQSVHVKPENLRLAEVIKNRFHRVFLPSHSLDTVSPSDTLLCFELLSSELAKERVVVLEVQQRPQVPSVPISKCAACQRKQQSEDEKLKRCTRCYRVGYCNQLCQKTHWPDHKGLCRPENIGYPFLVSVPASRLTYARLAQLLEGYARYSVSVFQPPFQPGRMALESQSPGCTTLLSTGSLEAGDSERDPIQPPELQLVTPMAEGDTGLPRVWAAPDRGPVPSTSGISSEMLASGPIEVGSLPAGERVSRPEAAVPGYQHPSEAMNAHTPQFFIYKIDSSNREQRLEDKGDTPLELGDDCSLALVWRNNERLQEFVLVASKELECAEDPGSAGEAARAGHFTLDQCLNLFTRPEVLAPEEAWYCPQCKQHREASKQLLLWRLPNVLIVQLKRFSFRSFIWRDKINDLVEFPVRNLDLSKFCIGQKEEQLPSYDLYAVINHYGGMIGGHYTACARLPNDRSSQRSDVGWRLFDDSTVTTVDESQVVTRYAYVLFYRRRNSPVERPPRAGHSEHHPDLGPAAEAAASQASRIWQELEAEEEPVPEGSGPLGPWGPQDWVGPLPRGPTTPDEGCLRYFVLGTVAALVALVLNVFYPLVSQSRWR
Method in brief: (§1)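 Each value is an average log2 ratio of fragment to vehicle, tested by unpaired t-test. The underlying Spectronaut label-free quantities were global-median-normalised, and only proteins with ≥2 unique peptides were included. Triplicate HEK293T lysate samples (495 µg) were exposed to fragment at 200 µM or vehicle for 3 h, then to Biotin-Ahx-Ub-VS at 0.5 µM final for 1 h, before NeutrAvidin enrichment of labelled DUBs, LysC and trypsin digestion, and diaPASEF LC-MS/MS.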

USP22 = molecular target: T2, USP22 (UniProt Q9UPT9)
T2 sequence (whole entry): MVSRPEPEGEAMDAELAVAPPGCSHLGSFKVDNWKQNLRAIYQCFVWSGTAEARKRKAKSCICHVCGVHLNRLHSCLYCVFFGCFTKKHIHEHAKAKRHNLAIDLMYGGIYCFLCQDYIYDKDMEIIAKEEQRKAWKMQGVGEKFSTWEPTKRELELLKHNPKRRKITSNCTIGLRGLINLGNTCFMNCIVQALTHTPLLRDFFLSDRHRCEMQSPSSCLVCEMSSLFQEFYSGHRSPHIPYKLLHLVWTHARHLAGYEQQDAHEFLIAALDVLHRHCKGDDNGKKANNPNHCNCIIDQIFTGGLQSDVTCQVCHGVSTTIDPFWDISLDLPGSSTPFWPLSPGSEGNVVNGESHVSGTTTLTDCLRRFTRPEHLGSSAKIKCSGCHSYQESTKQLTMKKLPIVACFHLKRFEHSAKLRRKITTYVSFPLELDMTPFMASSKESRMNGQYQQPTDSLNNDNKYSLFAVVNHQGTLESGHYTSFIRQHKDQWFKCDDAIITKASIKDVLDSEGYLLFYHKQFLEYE
Method in brief: as §1

USP24 = USP24 (UniProt Q9UPU5)
USP24, sequence (Q9UPU5 whole entry): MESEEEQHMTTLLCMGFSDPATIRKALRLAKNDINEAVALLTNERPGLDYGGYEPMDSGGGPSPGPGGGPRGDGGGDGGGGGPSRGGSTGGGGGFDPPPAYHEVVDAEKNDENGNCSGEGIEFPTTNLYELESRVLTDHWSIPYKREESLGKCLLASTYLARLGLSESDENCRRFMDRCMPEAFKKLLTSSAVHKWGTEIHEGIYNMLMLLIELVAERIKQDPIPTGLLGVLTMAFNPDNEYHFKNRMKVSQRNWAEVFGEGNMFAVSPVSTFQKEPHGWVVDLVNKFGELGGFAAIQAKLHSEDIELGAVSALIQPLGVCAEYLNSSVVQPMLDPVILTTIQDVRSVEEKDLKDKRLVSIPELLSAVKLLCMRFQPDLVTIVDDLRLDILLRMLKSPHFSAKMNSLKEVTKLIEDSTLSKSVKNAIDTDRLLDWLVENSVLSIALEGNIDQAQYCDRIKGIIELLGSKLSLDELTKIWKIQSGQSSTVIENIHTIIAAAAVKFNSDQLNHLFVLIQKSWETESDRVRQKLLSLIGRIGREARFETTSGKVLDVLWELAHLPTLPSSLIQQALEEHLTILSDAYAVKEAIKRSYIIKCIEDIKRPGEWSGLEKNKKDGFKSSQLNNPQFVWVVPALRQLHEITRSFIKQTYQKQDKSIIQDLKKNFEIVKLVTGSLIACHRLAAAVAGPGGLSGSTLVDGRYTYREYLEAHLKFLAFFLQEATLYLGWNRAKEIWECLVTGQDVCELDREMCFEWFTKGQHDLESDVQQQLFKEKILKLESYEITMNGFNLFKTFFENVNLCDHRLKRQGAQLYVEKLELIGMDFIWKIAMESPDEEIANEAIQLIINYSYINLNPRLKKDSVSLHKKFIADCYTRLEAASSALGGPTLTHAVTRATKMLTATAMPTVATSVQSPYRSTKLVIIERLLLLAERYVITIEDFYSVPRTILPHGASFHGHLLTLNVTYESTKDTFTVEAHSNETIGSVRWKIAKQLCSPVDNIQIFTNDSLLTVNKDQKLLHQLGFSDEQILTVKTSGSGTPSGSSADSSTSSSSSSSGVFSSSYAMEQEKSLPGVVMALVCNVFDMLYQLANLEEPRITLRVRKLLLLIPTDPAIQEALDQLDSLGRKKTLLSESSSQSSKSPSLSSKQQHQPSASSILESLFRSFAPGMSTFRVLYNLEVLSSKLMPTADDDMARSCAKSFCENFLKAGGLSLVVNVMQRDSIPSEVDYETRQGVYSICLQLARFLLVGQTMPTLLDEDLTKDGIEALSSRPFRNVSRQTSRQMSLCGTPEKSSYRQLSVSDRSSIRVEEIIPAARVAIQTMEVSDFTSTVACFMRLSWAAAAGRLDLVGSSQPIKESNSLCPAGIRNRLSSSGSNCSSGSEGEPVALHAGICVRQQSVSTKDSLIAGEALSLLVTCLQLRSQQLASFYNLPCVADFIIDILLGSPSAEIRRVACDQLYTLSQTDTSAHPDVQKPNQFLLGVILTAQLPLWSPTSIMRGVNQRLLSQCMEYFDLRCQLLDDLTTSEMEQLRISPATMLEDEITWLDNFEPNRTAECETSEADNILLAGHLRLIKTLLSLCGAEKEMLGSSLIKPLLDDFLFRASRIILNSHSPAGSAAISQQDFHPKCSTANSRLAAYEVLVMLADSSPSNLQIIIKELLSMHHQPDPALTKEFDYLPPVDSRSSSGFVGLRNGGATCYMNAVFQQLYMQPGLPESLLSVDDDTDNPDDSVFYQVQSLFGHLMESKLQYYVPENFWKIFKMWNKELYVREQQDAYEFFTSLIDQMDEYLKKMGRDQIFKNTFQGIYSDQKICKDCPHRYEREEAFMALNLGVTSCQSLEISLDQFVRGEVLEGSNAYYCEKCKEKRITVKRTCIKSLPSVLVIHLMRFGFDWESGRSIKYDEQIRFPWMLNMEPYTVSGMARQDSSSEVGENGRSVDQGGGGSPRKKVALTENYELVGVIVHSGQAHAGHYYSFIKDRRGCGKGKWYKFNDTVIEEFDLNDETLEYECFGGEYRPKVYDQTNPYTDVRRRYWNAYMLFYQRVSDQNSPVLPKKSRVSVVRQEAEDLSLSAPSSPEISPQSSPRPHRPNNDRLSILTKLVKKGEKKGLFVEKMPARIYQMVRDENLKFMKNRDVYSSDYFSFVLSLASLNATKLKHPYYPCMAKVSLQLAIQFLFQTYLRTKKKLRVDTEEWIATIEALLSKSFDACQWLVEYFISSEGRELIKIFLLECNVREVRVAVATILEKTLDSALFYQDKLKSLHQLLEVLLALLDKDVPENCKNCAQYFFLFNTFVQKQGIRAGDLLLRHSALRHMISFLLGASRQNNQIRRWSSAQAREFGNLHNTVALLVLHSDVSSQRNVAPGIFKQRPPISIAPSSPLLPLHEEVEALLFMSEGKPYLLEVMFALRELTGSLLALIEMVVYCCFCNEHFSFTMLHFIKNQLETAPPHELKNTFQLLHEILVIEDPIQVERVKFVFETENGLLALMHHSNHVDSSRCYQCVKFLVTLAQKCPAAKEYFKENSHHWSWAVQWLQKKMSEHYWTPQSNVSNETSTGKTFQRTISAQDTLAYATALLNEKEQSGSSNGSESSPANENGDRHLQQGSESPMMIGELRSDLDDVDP
Method in brief: as §1

USP25 = molecular target: T3, USP25 (UniProt Q9UHP3)
T3 sequence (whole entry): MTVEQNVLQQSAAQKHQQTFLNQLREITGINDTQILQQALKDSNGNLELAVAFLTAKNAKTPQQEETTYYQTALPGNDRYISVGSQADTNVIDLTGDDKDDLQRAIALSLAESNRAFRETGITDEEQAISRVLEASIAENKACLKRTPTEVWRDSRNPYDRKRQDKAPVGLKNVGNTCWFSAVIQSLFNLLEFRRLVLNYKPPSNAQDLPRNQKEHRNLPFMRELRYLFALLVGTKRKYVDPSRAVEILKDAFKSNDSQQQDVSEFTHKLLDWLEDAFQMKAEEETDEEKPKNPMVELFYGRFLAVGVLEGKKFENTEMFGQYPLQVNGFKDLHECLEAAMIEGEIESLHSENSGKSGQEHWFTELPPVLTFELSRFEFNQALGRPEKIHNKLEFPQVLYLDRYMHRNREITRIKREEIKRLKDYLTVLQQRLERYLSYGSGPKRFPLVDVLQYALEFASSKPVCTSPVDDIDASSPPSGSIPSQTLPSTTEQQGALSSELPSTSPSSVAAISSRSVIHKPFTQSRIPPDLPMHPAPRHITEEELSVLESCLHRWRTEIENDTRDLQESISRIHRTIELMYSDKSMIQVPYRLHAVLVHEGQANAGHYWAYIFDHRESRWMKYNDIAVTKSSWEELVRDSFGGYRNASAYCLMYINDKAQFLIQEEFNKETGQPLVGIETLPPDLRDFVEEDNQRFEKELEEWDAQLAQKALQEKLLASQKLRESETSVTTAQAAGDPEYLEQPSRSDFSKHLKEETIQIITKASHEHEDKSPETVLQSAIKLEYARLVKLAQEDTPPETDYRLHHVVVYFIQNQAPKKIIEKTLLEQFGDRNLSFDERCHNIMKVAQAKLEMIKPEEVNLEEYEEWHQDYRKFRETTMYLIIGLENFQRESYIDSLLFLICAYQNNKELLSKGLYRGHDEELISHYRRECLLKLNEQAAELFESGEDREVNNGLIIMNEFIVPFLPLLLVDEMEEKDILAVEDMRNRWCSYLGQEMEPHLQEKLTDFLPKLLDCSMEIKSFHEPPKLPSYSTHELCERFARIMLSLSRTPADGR
Method in brief: as §1

USP28 = molecular target: T4, USP28 (UniProt Q96RU2)
T4 sequence (whole entry): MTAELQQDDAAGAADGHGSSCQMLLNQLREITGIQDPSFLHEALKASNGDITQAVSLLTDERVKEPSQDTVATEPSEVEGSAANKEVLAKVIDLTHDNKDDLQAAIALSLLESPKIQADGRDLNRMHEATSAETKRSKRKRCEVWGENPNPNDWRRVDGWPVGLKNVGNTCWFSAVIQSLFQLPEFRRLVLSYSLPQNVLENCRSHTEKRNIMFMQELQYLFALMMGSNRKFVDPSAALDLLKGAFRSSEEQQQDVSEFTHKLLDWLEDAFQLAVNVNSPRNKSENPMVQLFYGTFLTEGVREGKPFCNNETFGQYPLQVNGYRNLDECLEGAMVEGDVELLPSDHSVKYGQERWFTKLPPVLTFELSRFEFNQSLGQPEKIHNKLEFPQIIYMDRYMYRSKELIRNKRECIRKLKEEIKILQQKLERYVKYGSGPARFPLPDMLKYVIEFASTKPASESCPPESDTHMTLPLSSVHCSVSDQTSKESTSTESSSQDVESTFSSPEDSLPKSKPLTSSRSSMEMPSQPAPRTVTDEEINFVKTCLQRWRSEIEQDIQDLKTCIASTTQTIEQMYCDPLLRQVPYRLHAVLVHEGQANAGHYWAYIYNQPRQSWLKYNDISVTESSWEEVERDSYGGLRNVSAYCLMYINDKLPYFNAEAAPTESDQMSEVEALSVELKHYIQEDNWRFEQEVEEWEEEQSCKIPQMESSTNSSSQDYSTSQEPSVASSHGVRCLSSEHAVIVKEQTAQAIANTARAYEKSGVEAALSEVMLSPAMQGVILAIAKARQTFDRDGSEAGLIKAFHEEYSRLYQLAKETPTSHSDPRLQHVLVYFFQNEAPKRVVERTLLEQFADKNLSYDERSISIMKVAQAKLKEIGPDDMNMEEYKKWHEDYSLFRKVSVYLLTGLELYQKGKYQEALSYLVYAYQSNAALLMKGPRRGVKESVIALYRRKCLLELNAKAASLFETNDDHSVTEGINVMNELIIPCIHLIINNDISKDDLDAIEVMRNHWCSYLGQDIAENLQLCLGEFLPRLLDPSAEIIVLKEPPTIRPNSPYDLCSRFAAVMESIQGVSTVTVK
Method in brief: as §1

Measured: log2 ratio of Biotin-Ahx-Ub-VS probe labelling

CN(CCC(O)c1ccc(Br)cc1)C(=O)CCl (stereo not given)
inactive: USP19 -0.439 | USP22 -0.43 | USP24 -0.901 | USP25 -0.071 | USP28 -0.457
